MITF inh – blocks human microphthalmia-associated transcription factor. O75030. AlphaScreen MITF homodimerization, bead proximity signal. inhibition, % at 2.6 µM. 0.91% of 650,000 active. AID 1259374; in the data active = inhibition above about 50%
Target sequence (O75030 whole entry, looked up): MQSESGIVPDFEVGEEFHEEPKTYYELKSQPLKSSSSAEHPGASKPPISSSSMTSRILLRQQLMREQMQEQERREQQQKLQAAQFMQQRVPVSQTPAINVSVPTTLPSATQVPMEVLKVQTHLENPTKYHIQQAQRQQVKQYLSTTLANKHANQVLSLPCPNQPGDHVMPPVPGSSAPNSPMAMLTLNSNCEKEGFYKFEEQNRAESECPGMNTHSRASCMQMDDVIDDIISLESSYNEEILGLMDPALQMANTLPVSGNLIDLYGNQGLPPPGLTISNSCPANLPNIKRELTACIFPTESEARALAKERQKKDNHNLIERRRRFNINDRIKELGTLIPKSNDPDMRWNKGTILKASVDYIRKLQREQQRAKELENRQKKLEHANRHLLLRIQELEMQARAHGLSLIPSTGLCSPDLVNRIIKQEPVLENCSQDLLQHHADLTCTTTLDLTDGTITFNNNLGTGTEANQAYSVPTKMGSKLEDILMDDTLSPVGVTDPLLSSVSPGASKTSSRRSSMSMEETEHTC
FBW7 activator – activators of human E3 ligase FBW7; AID 1259310; normalized activity (activation), % at 26.1 µM; 0.13% of 650,000 active; AlphaScreen FBW7–phospho-cyclin E peptide binding, activator screen; Q969H0; in the data active = normalized activity above about 1.9%;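 also: purified mutant Fbw7 with reduced substrate affinity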
GPR151 ag – activates the human receptor GPR151; Q8TDV0; 1% of 650,000 active; PathHunter beta-arrestin GPR151 cells, luminescence; AID 1508602; activation, % at 11.2 µM; in the data active = activation above about 4.9%
TEAD-YAP inh – TEAD-YAP interaction inhibition | HEK-TIYL cells, TEAD-Gal4/YAP UAS-luciferase luminescence | inhibition, % at 9.12 µM | 1.4% of 640,000 active; in the data active = inhibition above about 32%
Large screens that a line does not name were inactive. Compounds with a hit are over-represented: about 3.5% of the library has one in this group of screens.

O=C(CNC(=O)c1ccccc1Cl)N=Nc1c(O)[nH]c2ccccc12	none
Cc1ccc(N2CCN(c3nc(C)nc4sc5c(c34)CCCC5)CC2C)cc1 (configuration not stated)	none
Cc1nc2c(ccc3nc(NC(=O)c4ccco4)sc32)s1	TEAD-YAP inh 50.0
CC(Sc1nnc(N)s1)C(=O)Nc1nccs1 (configuration not stated)	none
Cc1ccc2ccc(C(Nc3ccccn3)c3ccccn3)c(O)c2n1 (configuration not stated)	TEAD-YAP inh 39
CCC(=O)NCC1Cc2cc(-c3cccc(C(=O)OC)c3)cc(Cl)c2O1 (configuration not stated)	none
O=C(Cc1ccc2c(c1)OCO2)Nc1cc(Nc2ccccc2-c2ncn[nH]2)c(F)cn1	TEAD-YAP inh 54
COc1cc2ccccc2cc1C(=O)Nc1ccccc1-c1nc2ccccc2[nH]1	FBW7 activator 2.6
Cc1ccc2nc(-c3ccc(NC(=O)CSc4ncn[nH]4)cc3)sc2c1	TEAD-YAP inh 72.7
CC(=O)Nc1cc(-c2ccccc2)nn1Cc1ccc(Cl)cc1	none
COCCn1c(=S)[nH]c2cc(C(=O)NCc3ccc(F)cc3)ccc2c1=O	none
CC1CN(Cc2ccc([N+](=O)[O-])cc2)CC(C)O1 (configuration not stated)	none
O=C(NCc1cccnc1)/C(=C/c1ccc(-c2cccc(Cl)c2)o1)S(=O)(=O)c1ccccc1	TEAD-YAP inh 53
CC(=O)c1cccc(NC(=O)/C(=C/c2ccccc2)NC(=O)c2ccccc2)c1	none
COc1ccc(OC)c(C2/C(=C(\O)c3ccc(C)cc3)C(=O)C(=O)N2c2nc3ccccc3s2)c1 (configuration not stated)	none
O=c1oc2cc(O)ccc2cc1-c1ccc(Cl)cc1	TEAD-YAP inh 42.1
CCOCCOC(=O)c1[nH]c2c(c1C)C(=O)CC(c1cccs1)C2 (configuration not stated)	TEAD-YAP inh 54.0
CCCN(CCC)c1nc(N)ncc1[N+](=O)[O-]	TEAD-YAP inh 59
CCOC(=O)C1=C(CN2CCCc3ccccc32)NC(=O)NC1c1ccc(C)cc1 (configuration not stated)	TEAD-YAP inh 61
Cc1cccc(Nc2nc(N3CCOCC3)c3ccccc3n2)c1	TEAD-YAP inh 37.8
COc1cc(CN2CCN(Cc3cc(OC)c(OC)c(OC)c3)CC2)cc(OC)c1OC	none
NC(=O)c1cnn(-c2ccnc(NC(=O)Cc3ccc4c(c3)OCO4)c2)c1	TEAD-YAP inh 45.3
O=C(N/N=C\c1cccc(O)c1)c1ccccn1	TEAD-YAP inh 74
COC(=O)c1cc2c(C(F)(F)F)cc(-c3cccnc3)nc2s1	none
COCCn1c(=O)n(CC(=O)N2CCC(C(N)=O)CC2)c2cccnc21	FBW7 activator 5.7
O=C(N/N=C/c1ccccc1O)/C(=C/c1ccccc1)NC(=O)c1ccccc1	none
COc1ccc(NC(=O)/C=C/c2ccc([N+](=O)[O-])cc2)c(OC)c1	none
c1ccc(-c2nc(-c3ccncc3)cc(N3CCCCC3)n2)cc1	none
Cc1cc(NCCCN2CCCC2=O)nc(N2CCOCC2)n1	FBW7 activator 7.4
CCOc1ccc(NC(=O)C(CC(=O)O)C2CCCO2)cc1 (configuration not stated)	none
Nc1ccc(NC(=O)c2ccc(C(=O)Nc3ccc(N)cc3N)cc2)c(N)c1	none
COc1cccc(-c2nnc(SCC(=O)Nc3ccccc3OC)n2-n2cccc2)c1	TEAD-YAP inh 50
COc1cc(/C=N\NC(=O)COc2ccc(C)cc2C)cc(OC)c1O	none
CCCCOc1ccccc1C1CC(=O)NC2=C1C(=O)CCC2 (configuration not stated)	TEAD-YAP inh 57
COc1cc(OC)c(OC)cc1CNc1nc(C)c(-c2ccn(CCO)n2)s1	TEAD-YAP inh 37
CCSc1sc(CC)cc1C1C(C(=O)Nc2ccccn2)=C(C)NC2=C1C(=O)CC(C)(C)C2 (configuration not stated)	none
COc1ccc(-c2cc(C(=O)NN)[nH]n2)cc1	TEAD-YAP inh 62
c1ccc(CN2CCC(Nc3cc(Nc4ccccc4)ncn3)CC2)cc1	none
COc1ccc(-c2nc(NCc3cccnc3)c3ncn(C(C)C)c3n2)cn1	none
COC(CNC(=O)c1cnn2c(C)c(Cc3c(C)cc(C)cc3C)c(C)nc12)OC	TEAD-YAP inh 50.1
CC(=O)Nc1ccc(Nc2nc(-c3cccc(N)c3)nc3c2ncn3-c2ccccc2)cc1	TEAD-YAP inh 40.7
COc1ccc(C2(NC(=O)c3cnn4c(C(F)F)nc(C)nc34)CCCCC2)cc1	none
COCCNc1nccn2c(-c3ccoc3)cnc12	FBW7 activator 2.1
Oc1c(C(O)(C(F)(F)F)C(F)(F)F)ccc2cccnc12	TEAD-YAP inh 49
Cc1ccc(CNC(=O)c2cnc3ccccn23)o1	FBW7 activator 2.1
COc1ccc(O)c(C(=O)CC(=O)c2ccc(F)cc2)c1	TEAD-YAP inh 51
N#Cc1ccc(C(=O)Nc2ccc(Br)cc2)c(F)c1	none
CCn1nc(-c2ccc(Cl)c(Cl)c2)nc2c(=O)n(C)c(=O)nc1-2	none
CCc1c(C(=O)NC2CCCc3ccccc32)[nH]c(C)c1C(C)=O (configuration not stated)	TEAD-YAP inh 37.4
CC1=C(C(=O)OCc2ccc3c(c2)OCO3)C(c2ccccc2)NC(=O)N1 (configuration not stated)	TEAD-YAP inh 51
COc1ccc(-c2ccc(C)c(NC(=O)Cc3ccc(OC)c(OC)c3)c2)nn1	TEAD-YAP inh 64
COc1ccc(NC(=O)c2ccccn2)cc1	TEAD-YAP inh 50.9
CC(=O)N1CCc2c(sc(NC(=O)CCc3ccccc3)c2C#N)C1	TEAD-YAP inh 54
COc1c(-c2cc(C(F)(F)F)[nH]n2)c(O)c(OC)c2occc12	none
CC(=O)c1cccc(-c2nc(N)c3ncn(-c4ccsc4)c3n2)c1	TEAD-YAP inh 56
COC(=O)C1=CN(CCCN2CCCC2=O)C=C(C(=O)OC)C1c1ccc(C)s1	none
CC(C)S(=O)(=O)/C(Cl)=C(\Cl)C(=O)Nc1ccccc1Cl	TEAD-YAP inh 95
CC(C(=O)c1ccc(-c2ccccc2)cc1)[n+]1ccc2ccccc2c1 (configuration not stated)	TEAD-YAP inh 56.0
COc1cc(-c2cn[nH]c2)cc2c(=O)[nH]c(C(N)c3cccc(Cl)c3)nc12 (configuration not stated)	TEAD-YAP inh 49
CCOc1ccc(-c2nc(-c3ccc([N+](=O)[O-])cc3)no2)cc1OCC	none
CCCCS(=O)(=O)/C=C\C=C\S(=O)(=O)CCCC	TEAD-YAP inh 90
O=C1NCC2=C1C(c1ccccc1)Nc1ccccc1N2 (configuration not stated)	none
CCc1nc(SCC(=O)N(c2ccccc2)c2ccccc2)n[nH]1	none
Cc1ccc(-c2noc(C3CCN(S(=O)(=O)c4ccccc4)CC3)n2)cc1	none
O=C(c1ccccc1)N1CCN(c2nc(-c3ccccc3)c3ccccc3n2)CC1	FBW7 activator 2.2
Cc1[nH]ncc1-c1ccc2nc(C3COc4ccccc4C3)[nH]c(=O)c2c1 (configuration not stated)	TEAD-YAP inh 50
CCSCCOC(=O)C1=C(C)NC2=C(C(=O)CCC2)C1c1cccc(OC)c1OC (configuration not stated)	none
COc1ccc(N=Cc2c(O)n(-c3cccc(OC)c3)c(=O)[nH]c2=O)cc1	MITF inh 76
O=C(Cn1cncn1)N/N=C/c1ccc(Br)cc1	none
Cc1ccc(-n2nc(C(=O)NCCCN3CCCC3)c3c4ccccc4n(C)c3c2=O)cc1	none
CCN(CC)Cc1c(O)ccc2c([N+](=O)[O-])c(C)n(-c3ccc(OC)cc3)c12	TEAD-YAP inh 37

Screening results as filed in PubChem.
